In the library only some 3.7% were active in any assay of this set; here they are far more common.
PfHsp90 yeast 2 – growth inhibition of yeast expressing Plasmodium Hsp90. inhibition, % at 9.4 µM. AID 504621. 310,000 tested, 0.32% active. S. cerevisiae expressing PfHsp90, BacTiter-Glo ATP, 48 h; yeast lacking PDR1 and PDR3 efflux regulators;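 active means every replicate shows inhibition above about 80%, whatever the replicate mean, limit read from the data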;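 further: 0% = DMSO neutral controls and 100% = 20 µM radicicol positive controls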
tim10-1 inh – tim10-1 yeast growth inhibition. S. cerevisiae tim10-1 ts strain growth, BacTiter-Glo, 24 h. inhibition, % at 20 µM. 330,000 tested, 2.2% active. AID 463190;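 active means inhibition of at least 40%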;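 further: mutant grown at 25 °C; 0% = DMSO wells with yeast and 100% = wells holding no yeast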
TIM10 inh – inhibits growth of TIM10 yeast strain | S. cerevisiae TIM10 strain growth, BacTiter-Glo luminescence, 24 h | inhibition, % at 10 µM | 330,000 tested, 1.4% active | AID 463195;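 active means inhibition of 40% or more at the single tested concentration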;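 further: wild-type TIM10 isogenic control strain grown at permissive 25 °C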
tim23-1 inh – growth inhibitors of tim23-1 mutant yeast; S. cerevisiae tim23-1 growth, BacTiter-Glo luminescence, 24 h; inhibition, % at 20 µM; 330,000 tested, 1.3% active; AID 463212;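 active means growth inhibition of the mutant yeast at or above 50%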;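 further: temperature-sensitive mutant grown at 25 °C; plate controls were DMSO-treated mutant yeast for no effect and medium wells lacking yeast for full effect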
V-ATPase pH – regulators of yeast V-ATPase proton transport | AID 504577 | response, % at 10 µM | 350,000 tested, 0.37% active | S. cerevisiae, pHLuorin cytosolic pH fluorescence; in the data active means response mostly above about 7.3%, no sharp cut-off; inactive means mostly below about 5.4%; further: actives read high
tim23-1 confirm – tim23-1 yeast growth inhibition, confirmed. S. cerevisiae tim23-1 growth, BacTiter-Glo luminescence, 24 h. 4,400 tested, 83% active. inhibition, % at 20 µM. shares compounds with tim23-1 inh;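 active means inhibition above about 39% in either of two replicate wells at 20 µM, limit read from the data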;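 further: temperature-sensitive tim23-1 mutant grown at 25 °C; 0% = DMSO wells with yeast and 100% = medium wells without yeast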
Active calls of the source: *; . = no result shown.

SMILES	PfHsp90 yeast 2	tim10-1 inh	TIM10 inh	tim23-1 inh	V-ATPase pH	tim23-1 confirm
O=C(/C=C/c1cccc([N+](=O)[O-])c1)N1CCOCC1	2	6	-3	9	0	.
Cc1c(C(=O)CN2CCCC(C)(C)C2)c2ccccc2n1C	-50	1	16	26	0	.
COc1ccc(CCNc2oc(-c3ccccc3OC)nc2C#N)cc1OC	-3	1	1	33	1	.
Cc1onc(-c2ccccc2)c1C(=O)Nc1ccc(NC(=O)c2c(-c3ccccc3)noc2C)cc1	-4	10	9	6	-3	.
N#Cc1ccc(OCC(=O)OCC(=O)c2ccc[nH]2)cc1	.	23	4	17	0	.
O=C(Nc1cccc(O)c1)c1c(O)c2ccccc2[nH]c1=O	-1	-4	6	23	0	.
O=[N+]([O-])c1ccc2[nH]nc(-c3ccccc3)c2c1	-5	37	35	59*	1	33
O=C(OCc1ccc(F)cc1)c1cc(=O)c2ccccc2o1	-38	6	12	94*	-3	26
O=C(CNC(=O)C12CC3CC(CC(C3)C1)C2)OCc1ccc(F)cc1Cl	18	22	28	52*	0	60*
CC(OC(=O)c1cc(S(=O)(=O)N2CCOCC2)ccc1F)C(=O)NCc1ccc2c(c1)OCO2 (stereo not given)	-9	-10	2	-7	0	.
COC(=O)C1=C(Nc2ccccc2NS(=O)(=O)c2ccc(C(F)(F)F)cc2Cl)CSC1	-7	38	34	54*	0	52*
Nc1nonc1C(=O)N/N=C/c1cc(Br)ccc1O	-23	-3	14	52*	2	56*
COc1cccc(/C=N/NC(=O)c2ccc(-n3cnnn3)cc2)c1	-4	-14	-5	-3	-3	.
N=c1sccn1CC(=O)Nc1cc(Cl)ccc1Oc1ccccc1	3	15	22	66*	0	22
COc1cc(C=O)c(Br)cc1OCc1ccc(C)cc1	-111	13	39	65*	4	57*
Cc1ccc(NC(=O)COC(=O)c2cccc(S(=O)(=O)N3CCCCCC3)c2)cc1	.	.	.	.	-2	.
Cc1sc2ncn(CC(=O)NCC(=O)N3CCN(c4ccccc4F)CC3)c(=O)c2c1C	14	-8	-14	-5	-4	.
CC(=O)Nc1ccc(NC(=O)CCNC(=O)c2ccccc2Cl)cc1	-9	11	16	15	0	.
CNC(=S)N/N=C/c1cc(Br)cc(Br)c1O	24	25	35	58*	0	54*
CCOC(=O)C(=NCC1CCCO1)NNc1ccccc1Cl (stereo not given)	-7	-57	-34	12	1	.
O=C(O)CC(Cc1ccccc1)(C(=O)O)c1ccccc1 (stereo not given)	-21	2	-4	10	0	.
Cn1ccnc1SCC(=O)NC1(C#N)CCCCC1	.	-22	-4	-8	0	.
O=S(=O)(c1ccc(Br)s1)N1CCN(c2ccccn2)CC1	14	38	30	57*	1	36
COC(=O)C=CSC(=S)C1CCCC1=N (stereo not given)	.	.	.	.	3	.
CCOC(=O)Nc1cccc(NC(=O)c2ccccc2F)c1	5	-30	14	55*	6	63*
SMILES	PfHsp90 yeast 2	tim10-1 inh	TIM10 inh	tim23-1 inh	V-ATPase pH	tim23-1 confirm
CCOc1ccc(NC(=O)c2ccccc2CO)cc1	-12	17	1	58*	6	12
COCC(=O)Nc1ccc2c(c1)[C@@H]1C[C@H](CC(=O)OC)O[C@@H](CO)[C@@H]1O2	.	.	.	.	0	.
NC(=S)N/N=C/c1ccc(-c2ccc(Cl)c(Cl)c2)o1	-149	39	27	58*	5	60*
CCCCC(=O)Nc1ccc(NC(=O)c2cccs2)cn1	1	-16	-11	51*	1	43*
CC(=O)C[C@@H](O)CC(=O)[C@H]1OC(=O)[C@H](C)CCCCc2ccccc21	-12	12	11	9	0	.
Cc1c(/C=C/C(=O)c2ccccc2)cnn1C	5	33	21	33	-1	.
C/C(=N\NC(=O)c1ccccc1OCCOc1ccccc1)c1ccccc1F	.	10	3	53*	12	37
CCOC(=O)N1c2ccccc2Sc2ccccc21	.	3	-9	-37	2	.
Cc1ccccc1OCC(=O)Nc1nc2ccccc2[nH]1	6	-18	-7	16	10	.
O=C(Nc1ccc(Nc2ccccc2)cc1)c1ccccc1F	-23	-55	-31	64*	0	61*
COc1ccc(S(=O)(=O)N2CCCCC2)cc1NC(=O)c1[nH]c(C)c(C(C)=O)c1C	.	14	16	15	-1	.
CC(=O)Nc1ccc(-c2c(C)cc3oc(=O)cc(-c4ccccc4)c3c2C)cc1	-61	28	3	50*	2	33
CC1=CC(C)(C)N(C(=O)c2ccc(F)cc2)c2cc3c(cc21)OCO3	-1	35	39	54*	1	44*
COc1cc(NC(=O)c2cc3sccc3n2C)cc(OC)c1	.	32	31	53*	0	43*
ClC(Cl)(Cl)c1nc2ccccc2n2nncc12	-22	32	19	54*	1	37
Cc1cc(N=Cc2cc(Br)ccc2O)no1	.	36	8	67*	9	34
CC1=NOC(=O)/C1=C\c1ccc2c(c1)OCO2	31	-4	-11	21	-2	.
CCc1cccc(NC(=O)COC(=O)CSc2ccc(C)cc2)c1	.	.	.	.	3	.
CC(C)(C)c1csc(NC(=O)c2ccc(Br)o2)n1	-30	30	23	53*	-3	48*
COc1cccc(CNc2ncnc3cc(Cl)ccc23)c1	-7	.	.	.	2	.
COC(=O)C1=C(C)N(c2cccc(C(C)=O)c2)C(=O)C1	.	19	6	7	-2	.
COc1ccc(CCNc2oc(-c3ccccc3OC)nc2C#N)cc1	6	21	34	58*	-2	62*
COc1cc(NC(=O)[C@@H]2CCCN(S(=O)(=O)c3cccc4cccnc34)C2)cc(OC)c1OC	-7	1	-12	-14	-9	.
O=C(NCc1ccc2c(c1)OCO2)Nc1cccc(Cl)c1	-7	2	28	53*	0	64*
COCCNC(=O)Cn1ccc2cc(S(=O)(=O)N3CCCCC3)ccc21	3	13	1	5	4	.
SMILES	PfHsp90 yeast 2	tim10-1 inh	TIM10 inh	tim23-1 inh	V-ATPase pH	tim23-1 confirm
Cc1cc(NC(=O)COc2ccccc2C)ccc1NC(=O)c1cccs1	21	22	20	54*	.	63*
CCCCc1cc(O)c(CCCC)c(O)c1	8	35	-3	53*	1	42*
CC(C)(C)c1csc(NC(=O)c2ccc(Cl)s2)n1	-41	26	5	70*	4	74*
Cc1ccccc1-c1nn2c(-c3ccccc3)nnc2s1	-18	38	18	53*	4	51*
O=C1Nc2ccccc2/C1=C/c1ccccc1Cl	15	36	32	53*	-4	46*
COc1cc(/C=C(\C#N)C(=O)N2CCc3ccccc32)ccc1O	3	30	13	55*	3	60*

Bioassay records from PubChem BioAssay.
